Data on 37 molecules can be found in PubChem BioAssay (NCATS).

Results filed as inconclusive are left out. Unmarked numbers belong to inactive results. Calls of active or inactive are those of the source. Calls follow the shape of the dose curve; as a rule, active = well fitted curve in the direction sought with a large enough effect; inconclusive = small, poorly fitted or top-dose-only effect, or another doubt; inactive = no such curve, though single readings can be large; an effect the other way counts as inactive or inconclusive.

Test [1] can be described thus: Viability qHTS for spleen associated tyrosine kinase inhibitor (SYKi) naive MV4-11 cells (AID 1963823). Also: nearly all actives have a fitted effect of over 40% in size. Also: potency is read from the fitted curve at half-maximal effect. An outline of the steps:
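Viability of MV4-11 AML cells lacking prior SYK inhibitor exposure is scored by CellTiter-Glo luminescence following 72 hr compound incubation at 37 C, 5% CO2, seeded at 500 cells per well.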

Test [2] can be described thus: Viability qHTS for spleen associated tyrosine kinase inhibitor (SYKi) drug resistant MV4-11 cells (AID 1963824). Also: nearly all actives have a fitted effect of over 35% in size. Also: potency is read from the fitted curve at half-maximal effect. Summed up: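 SYK inhibitor-resistant MV4-11 AML cells, 500 per well, added to predispensed compounds and incubated 72 hr at 37 C, 5% CO2. Viability measured by CellTiter-Glo luminescence after 10 min at room temperature.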
In general terms: Quantitative high-throughput screening tests each substance at several concentrations.

The nature of test [3]: Quantitative highthroughput screen to assess conditional lethalithy of NOMO1 cells grown in RPMI1640 with untreated serum (RPMI+s) (AID 1963876). Also: potency is read from the fitted curve at half-maximal effect; nearly all actives have a fitted effect of over 35% in size. An outline of the steps:
(§1)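 Each medium arm—HPLM with 10% dialyzed FBS, or RPMI1640 with 5 mM glucose and 10% untreated or dialyzed FBS—was screened against an 11-point, 3-fold compound titration for 48 h at 37 °C, with CellTiter-Glo luminescence as endpoint.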

Test [4] is described as follows: Quantitative highthroughput screen to assess conditional lethalithy of NOMO1 cells grown in RPMI1640 with dialyzed fetal bovine serum (RPMI+ds) (AID 1963877). Also: potency is read from the fitted curve at half-maximal effect; nearly all actives have a fitted effect of over 30% in size. An outline of the steps: as §1
Test [5] is described as follows: Quantitative highthroughput screen to assess conditional lethalithy of NOMO1 cells grown in Human Plasma-Like Medium with dialyzed fetal bovine serum (HPLM+ds) (AID 1963878). Also: potency is read from the fitted curve at half-maximal effect; nearly all actives have a fitted effect of over 35% in size. Summed up:
as §1

Test [6] is described as follows: Quantitative highthroughput screen to assess conditional lethalithy of P12 Ichikawa cells grown in Human Plasma-Like Medium with dialyzed fetal bovine serum (HPLM+ds) (AID 1963879). Also: potency is read from the fitted curve at half-maximal effect; nearly all actives have a fitted effect of over 35% in size. Particulars: Potency: viability. An outline of the steps: as §1
A short description of test [7]: Quantitative highthroughput screen to assess conditional lethalithy of P12 Ichikawa cells grown in RPMI1640 with dialyzed fetal bovine serum (RPMI+ds) (AID 1963880). Particulars: Potency: P12-Ichikawa viability. An outline of the steps: as §1
Test [8] can be described thus: Quantitative highthroughput screen to assess conditional lethalithy of P12 Ichikawa cells grown in RPMI1640 with untreated serum (RPMI+s) (AID 1963881). Particulars: Potency: viability. An outline of the steps: as §1
The nature of test [9]: Quantitative highthroughput screen to assess conditional lethalithy of SEM cells grown in Human Plasma-Like Medium with dialyzed fetal bovine serum (HPLM+ds) (AID 1963882). Summed up: as §1

In the case of `Cc1cc(Nc2nn(-c3ccccc3)c(=O)c3ccccc23)n[nH]1`, the Potency in [1] was 0.146 µM (active); in [2], 0.461 µM (active).
For `CN(Cc1ccc(C(C)(C)C)cc1)Cc1cccc2ccccc12` the same measures were “inactive” and “inactive”.
Consider `OC[C@H]1O[C@@H](OCc2ccccc2)[C@H](O[C@@H]2OC[C@@H](O)[C@H](O)[C@H]2O)[C@@H](O)[C@@H]1O`, for which the Potency entry in test [1] and in [2] was “inactive” each time.
On to `NS(=O)(=O)c1ccc(N=Nc2c(O)[nH]c3ccc(Br)cc23)cc1`, for which the Potency is 0.13 µM (active) in test [1] and 1.03 µM (active) in [2].
For `CC(C)(F)CC(NC(c1ccc(-c2ccc(S(C)(=O)=O)cc2)cc1)C(F)(F)F)C(=O)NC1(C#N)CC1` (stereo unspecified) the same measures were “inactive” and 3.66 µM (active).
The matching figures for `C=C1C(=O)O[C@@H]2[C@H]1CC(=O)[C@H](C)[C@@](O)(C(=O)/C=C/C)[C@H]2OC(=O)C(C)CC` (stereo partly specified): 0.36 µM (active) and 0.508 µM (active).
For the molecule `O=C1O[C@H](C(O)CO)C(=O)C1=O` (stereo partly specified), the Potency entry in test [1] and in [2] was “inactive” each time.
Consider `CNC1CN(c2ccc3c(=O)c(C(=O)O)cn(-c4nccs4)c3n2)CC1OC` (stereo unspecified), for which the values for the Potency in test [1] and in test [2] were 0.422 µM (active) and 0.376 µM (active), respectively.
In the case of `CC(=O)OC[C@]12[C@H](OC(C)=O)C(=O)[C@@H]3[C@@H](O)[C@@]14O[C@@]3(C)COC(=O)c1cccnc1[C@@H](C)[C@H](C)C(=O)O[C@@H]([C@H](O)[C@@H]2OC(C)=O)[C@]4(C)O`, the results for the Potency in test [1] and in test [2] were 1.72 µM (active) and 3.43 µM (active), respectively.
As to `C=C(C)C(=O)O[C@H]1[C@H]2C(=C)C(=O)O[C@@H]2C[C@@H](C)[C@@H]2O[C@@H]2C(=O)[C@](C)(O)[C@@H]1OC(=O)C(=C)C`, the Potency in [1] and in [2] was 1 µM (active) throughout.
For the molecule `O=C(O)c1ccnc(-c2cc(C(=O)NCCc3ccccc3)ccn2)c1`, the Potency entry in test [1] and in [2] was “inactive” in each case.
Take `COc1ccc(/C=C/C(=O)O[C@@H]2[C@@H](O)[C@@H](O)[C@H](O[C@H]3[C@@H]4C=CO[C@@H](O[C@@H]5O[C@H](CO)[C@@H](O)[C@H](O)[C@H]5O)[C@@H]4[C@@]4(CO)O[C@@H]34)O[C@H]2C)cc1`: the Potency result in test [1] and in [2] was “inactive” throughout.
With `O=C(/C=C/c1ccc(O)c(O)c1)O[C@H]1[C@@H]2C=CO[C@@H](O[C@@H]3O[C@H](CO)[C@@H](O)[C@H](O)[C@H]3O)[C@@H]2[C@@]2(CO)O[C@@H]12`, the Potency entry in test [1] and in test [2] was “inactive” in each case.
For `COC(=O)C1=COC(OC2OC(CO)C(O)C(O)C2O)C2C(C)C(OC(C)=O)C(OC(=O)c3ccccc3)C12` (stereo unspecified), the Potency entry in test [1] and in test [2] was “inactive” each time.
For `CC(C)C[C@H](NC(=O)CNC(=O)OCc1ccccc1)C(=O)N[C@@H](Cc1ccccc1)C(=O)CCl`, the Potency was 18.4 µM (active) in [1] and 8.2 µM (active) in [2].
In the case of `Cc1coc2c1CC1OC1(C)CCC1OC1(C)C2` (stereo unspecified), the Potency entry in [1] and in [2] was “inactive” throughout.
For `C/C=C/C=C/C=C/C(=O)O[C@@H]1[C@@H](OC)C2=C(C(=O)N(C(CCC(=O)O)C(=O)O)C2)[C@@]2(C)CCCC(C)(C)[C@H]12` (stereo partly specified), the Potency result in test [1] and in [2] was “inactive” in each case.
Take `CC1OC(OCC2OC(OC3CCC4(C)C(CCC5(C)C4CC=C4C6CC(C)(C)CCC6(C(=O)OC6OC(CO)C(O)C(O)C6O)CCC45C)C3(C)CO)C(O)C(O)C2O)C(O)C(O)C1O` (stereo unspecified): in test [1], the viability (% of control) is 79.6% [at 9.25 µM]. For the same molecule, in test [2], the viability, % of control was 96.2% [at 9.25 µM].
For the molecule `OC[C@@]1(O)CO[C@H](OC[C@H]2O[C@@H](OC(CCCCc3ccc(O)cc3)CCc3ccc(O)cc3)[C@H](O[C@H]3OC[C@](O)(CO)[C@H]3O)[C@@H](O)[C@@H]2O)[C@@H]1O` (stereo partly specified), the Potency result in test [1] and in test [2] was “inactive” throughout.
For `Nc1nonc1-c1nc2cnccc2n1C1CCCCC1`, the Potency was 0.517 µM (active) in [1] and 0.731 µM (active) in test [2].
Turning to `C[C@@H]1CC[C@]2(C(=O)OC3OC(CO)C(O)C(O)C3O)CC[C@]3(C)C(=CCC4[C@@]5(C)CC[C@H](O)[C@](C)(C(=O)O)C5CC[C@]43C)C2[C@]1(C)O` (stereo partly specified), the Potency entry in test [1] and in test [2] was “inactive” throughout.
`C/C=C/C1=CC2=C(CO1)C(=O)C(C)(OC(=O)c1c(C)cc(O)cc1OC)C(O)C2` (stereo unspecified): the Potency in test [1] is 5.7 µM (active); in test [2], 5.08 µM (active).
For `CC[C@]1(O)CC2CN(CCc3c([nH]c4ccccc34)[C@@](C(=O)OC)(c3cc4c(cc3OC)N(C=O)[C@H]3[C@@](O)(C(=O)OC)[C@H](OC(C)=O)[C@]5(CC)C=CCN6CC[C@]43[C@@H]65)C2)C1` (stereo partly specified) the same measures were 0.0805 µM (active) and 0.0508 µM (active).
The matching figures for `C[C@@H]1O[C@@H](O[C@H]2[C@@H]3C=CO[C@@H](O[C@@H]4O[C@H](CO)[C@@H](O)[C@H](O)[C@H]4O)[C@@H]3[C@@]3(CO)O[C@@H]23)[C@H](OC(=O)/C=C/c2ccccc2)[C@H](O)[C@H]1O`: “inactive” and “inactive”.
As for `COc1cc(C2c3cc4c(c(O)c3CC(CO)C2C(=O)O)OCO4)cc(OC)c1O` (stereo unspecified), the values for the Potency in test [1] and in test [2] were 2.52 µM (active) and 2 µM (active), respectively.
As for `C[C@@H](O)[C@H](N)C(=O)N1CCC[C@H]1C(=O)N1CCC[C@H]1C(=O)N[C@H](C(N)=O)[C@@H](C)O`, the viability (% of control) in [1] is 90.2% [at 9.25 µM]. Also, the viability, % of control in test [2] is 81.3% [at 9.25 µM].
Take `CC(C)=CCC[C@](C)(O[C@@H]1O[C@H](CO[C@@H]2OC[C@@H](O)[C@H](O)[C@H]2O)[C@@H](O)[C@H](O)[C@H]1O)[C@H]1CC[C@]2(C)[C@@H]1[C@H](O)C[C@@H]1[C@@]3(C)CC[C@H](O[C@@H]4O[C@H](CO)[C@@H](O)[C@H](O)[C@H]4O[C@@H]4O[C@H](CO)[C@@H](O)[C@H](O)[C@H]4O)C(C)(C)[C@@H]3CC[C@]12C`: the Potency result in [1] and in test [2] was “inactive” each time.
On to `COc1cc(C)c(C(=O)O[C@H]2[C@@H](O)[C@H](n3ccc(=O)[nH]c3=O)O[C@@H]2CO)c(OC)c1`, for which the Potency entry in test [1] and in [2] was “inactive” each time.
As for `CCCc1c(C(C)C)nc(C(C)C)c([C@@H](C)O)c1-c1ccc(F)cc1O`, the figures for the Potency in test [1] and in test [2] were 9.2 µM (active) and 8.2 µM (active), respectively.
For `Cc1ccc(-c2nn(C(C)(C)C)c3ncnc(N)c23)cc1` the same measures were 3.66 µM (active) and 8.2 µM (active).
In the case of `CC(=O)O[C@H]1[C@H](OC(=O)C(C)C)[C@]2(C)OC3(CC[C@]2(C)[C@H]2CCC[C@]4(CO4)[C@]12C)COC(=O)C3` (stereo partly specified), the Potency result in test [1] and in test [2] was “inactive” throughout.
Regarding `COc1ccccc1-n1c(SCC(=O)Nc2nc3ccc(C)cc3s2)nc2c(c1=O)SCC2`, the Potency entry in test [1] and in [2] was “inactive” each time.
On to `CC[C@@H](N)CNc1ccnc(-c2cc(-c3cnn(C)c3)ccc2O)n1`, for which the Potency is 0.92 µM (active) in test [1] and 1.64 µM (active) in test [2].
The matching figures for `CC1CCC2(C=O)C(CO)=CCCC2C1(C)CC(=O)O` (stereo unspecified): “inactive” and “inactive”.
`C=CC(=O)N1CCC(C2CCNc3c(C(N)=O)c(-c4ccc(Oc5ccccc5)cc4)nn32)CC1` (stereo unspecified): the Potency in test [1] was 7.42 µM (active); in test [2], 11.8 µM (active).
As to `CN(C1CCc2c(c3ccccc3n2CC(=O)O)C1)S(=O)(=O)c1ccc(F)cc1` (stereo unspecified), the Potency entry in [1], in test [2] and in test [9] was “inactive” throughout. Further, the Potency is 7.43 µM (active) in [3]; 7.43 µM (active) in test [4]; 5.9 µM (active) in test [5]; 8.33 µM (active) in test [6]; 14.8 µM (active) in test [7]; 9.35 µM (active) in test [8].
As for `C=C1C[C@]23C[C@@]1(O)CC[C@H]2[C@@]12C=C[C@H](O)[C@@](C)(C(=O)O1)[C@H]2[C@@H]3C(=O)O`, the Potency entry in [1] and in test [2] was “inactive” in each case.
